ADAM17 inh: inhibitors of human ADAM17; P78536; recombinant ADAM17, EDANS/DABCYL FRET peptide cleavage; inhibition, % at 6.95 µM; hit rate 0.83% among 370,000;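 active means inhibition above the mean of compounds lying between control limits plus 3 SD, set per campaign, cut at about 8.5% in these data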;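 further: 0% = DMSO-only wells as the low control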
PLCb3 inh: PLC-beta3 (human) inhibition, primary screen. Purified PLC-beta3, fluorogenic substrate, fluorescence. hit rate 0.18% among 370,000. Q01970. inhibition, % at 12.2 µM. AID 720704; in the data active means inhibition above about 11%;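 further: 0% = median of compound wells on plate and 100% = full blocker control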
PLC-gamma1 inh: PLC-gamma1 (human) inhibition, primary screen. hit rate 0.84% among 370,000. inhibition, % at 12.2 µM. AID 720700. purified PLC-gamma1, fluorogenic substrate, fluorescence; in the data active means inhibition above about 9.5%
Rce1 inh: yeast Ras-converting enzyme inhibition | Q03530 | yeast membranes, quenched prenylated peptide cleavage fluorescence | calls only | hit rate 0.27% among 290,000 | AID 2563;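 active means fall in fluorescence gain of 50% or more versus controls, with final raw signal at or below 3038400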;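 further: plate controls were neutral control wells for no effect and wells lacking membranes for full effect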
ADAM10 inh: ADAM10 inhibition, QFRET primary screen; recombinant ADAM10, EDANS/DABCYL FRET peptide cleavage, 3 h; inhibition, % at 7 µM; hit rate 0.62% among 370,000; AID 720582;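 active means inhibition above a per-campaign cutoff equal to the mean of compounds falling between control-based bounds plus 3 SD, cut at about 20% in these data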;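 further: 0% = DMSO wells while the 100% control is not disclosed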
Target sequence (O14672 214-748 limits assumed): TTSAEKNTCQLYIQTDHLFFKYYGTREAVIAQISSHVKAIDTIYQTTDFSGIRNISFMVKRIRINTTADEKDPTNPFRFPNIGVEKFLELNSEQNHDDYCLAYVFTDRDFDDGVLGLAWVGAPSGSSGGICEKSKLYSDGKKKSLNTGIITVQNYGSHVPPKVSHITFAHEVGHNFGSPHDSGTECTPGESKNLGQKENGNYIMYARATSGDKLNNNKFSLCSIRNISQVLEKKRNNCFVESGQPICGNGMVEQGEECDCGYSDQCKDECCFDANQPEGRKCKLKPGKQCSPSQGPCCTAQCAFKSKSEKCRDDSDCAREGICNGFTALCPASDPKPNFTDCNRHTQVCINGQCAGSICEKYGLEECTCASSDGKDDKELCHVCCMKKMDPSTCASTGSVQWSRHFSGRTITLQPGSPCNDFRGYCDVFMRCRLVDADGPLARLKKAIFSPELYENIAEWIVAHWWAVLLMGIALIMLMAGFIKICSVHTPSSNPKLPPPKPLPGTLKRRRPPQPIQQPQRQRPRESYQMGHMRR
* hit, by the source's call. Most compounds without a hit are left out; they make up all but 2.1% or so of the library.

What do the screens show for `COc1cc2c(cc1O)C(CSC)Cc1cc3c(cc1N(C)CC2)OCO3` (configuration not stated)?
ADAM17 inh: -2.5; PLCb3 inh: -3.8; PLC-gamma1 inh: -4.0; ADAM10 inh: 2.8

Results for FC(F)(F)COc1nc(N2CCOCC2)nc(N(c2ccccc2)c2ccccc2)n1 ?
ADAM17 inh: 7.3; PLCb3 inh: -32.4; PLC-gamma1 inh: 13.2*; Rce1 inh: inactive; ADAM10 inh: 8.1

How did COC(=O)c1ccc(=O)c2nc3/c(=C/O)c(O)cc(=O)c3[nH]c12 do in these assays?
ADAM17 inh: 5.9; PLCb3 inh: 7.9; PLC-gamma1 inh: 10.9*; ADAM10 inh: -0.2

How did COc1ccc(/C=C/c2nc3ccccc3n2C)cc1 do in these assays?
ADAM17 inh: -44.4; PLCb3 inh: -134.7; PLC-gamma1 inh: -88.3; Rce1 inh: active; ADAM10 inh: -121.7

Results for CCCOc1ccc(Cn2c(=O)oc3ccc(C)cc32)cc1OC ?
ADAM17 inh: 7.2; PLCb3 inh: 13.1*; PLC-gamma1 inh: 6.3; Rce1 inh: inactive; ADAM10 inh: 9.3

How did COCCNC(=O)C1(C)CCN(C(=O)c2ccc(OC)c(F)c2)C1 (configuration not stated) do in these assays?
ADAM17 inh: 1.0; PLCb3 inh: 9.9; PLC-gamma1 inh: 4.2; ADAM10 inh: -0.9

How did CCS(=O)(=O)N1CCN(C2CCC(c3ccccc3)CC2)CC1 (configuration not stated) do in these assays?
Rce1 inh: active

Results for Cc1ccc(NC(=O)CN(C)Cc2ccc(Cl)cc2)cc1 ?
ADAM17 inh: 8.8*; PLCb3 inh: -2.7; PLC-gamma1 inh: 0.7; Rce1 inh: inactive; ADAM10 inh: 6.6

What do the screens show for `O=C(NCCCCCCNC(=O)OCc1ccccc1)OCc1ccccc1`?
ADAM17 inh: -5.6; PLCb3 inh: -0.2; PLC-gamma1 inh: 0.5; ADAM10 inh: -4.6

What do the screens show for `COC(=O)/C=c1\[nH]c2nnc(C)n2c1=O`?
ADAM17 inh: -169; PLCb3 inh: -240; PLC-gamma1 inh: -182; Rce1 inh: active; ADAM10 inh: inactive

Results for C[C@H]1COc2cccc(N3CCCC3)c2S(=O)(=O)N1 ?
ADAM17 inh: -2.5; PLCb3 inh: 2.6; PLC-gamma1 inh: 1.4; ADAM10 inh: -7.8

What do the screens show for `COc1ccc(S(=O)(=O)N2CCOCC2)cc1NC(=O)CCCOc1ccc(C(C)=O)cc1`?
ADAM17 inh: -1.5; PLCb3 inh: 7.7; PLC-gamma1 inh: 1.4; ADAM10 inh: 1.5

What do the screens show for `Oc1ccc(N2CCN(C(c3cccs3)c3nnnn3CCc3ccccc3)CC2)cc1` (configuration not stated)?
ADAM17 inh: 1.5; PLCb3 inh: -0.4; PLC-gamma1 inh: -0.8; Rce1 inh: inactive; ADAM10 inh: 20.6*

What do the screens show for `O=C(CNC(=O)c1ccc(Cl)cc1)NCCCn1ccnc1`?
ADAM17 inh: -2.8; PLCb3 inh: 1.3; PLC-gamma1 inh: 1.7; ADAM10 inh: 0.3

Results for O=C(Cn1nc(C(F)(F)F)c2c1CCCCC2)N1CCOCC1 ?
ADAM17 inh: -2.1; PLCb3 inh: -0.7; PLC-gamma1 inh: -0.8; Rce1 inh: inactive; ADAM10 inh: -5.7

What do the screens show for `O=C(CS(=O)CC(=O)Nc1cccc2c1CCCC2)Nc1ccc(F)cc1` (configuration not stated)?
ADAM17 inh: -0.7; PLCb3 inh: 7.6; PLC-gamma1 inh: 14.7*; Rce1 inh: inactive; ADAM10 inh: -1.1

How did C[C@@H](NC(=O)c1nc[nH]c1C(=O)NCCCCCNC(=O)OC(C)(C)C)c1ccccc1 do in these assays?
ADAM17 inh: -0.7; PLCb3 inh: 0.5; PLC-gamma1 inh: 0.5; ADAM10 inh: 1.6

How did CCNC(=O)N(C)C[C@H]1N[C@@](CC)(C(=O)OC)[C@H]2C(=O)N(C)C(=O)[C@@H]12 do in these assays?
ADAM17 inh: 6.4; PLCb3 inh: 4.5; PLC-gamma1 inh: 7.9; ADAM10 inh: 3.9

How did Cc1ccc2nc(-c3ccc(NC(=O)CSCC(=O)O)cc3)sc2c1 do in these assays?
ADAM17 inh: -369.3; PLCb3 inh: -178.3; PLC-gamma1 inh: -130.4; Rce1 inh: inactive; ADAM10 inh: inactive

How did COC(=O)C1CCN(C(=O)CN2C(=O)NC(CC(C)C)C2=O)CC1 (configuration not stated) do in these assays?
ADAM17 inh: -0.7; PLCb3 inh: -3.2; PLC-gamma1 inh: -3.3; ADAM10 inh: -6.4

What do the screens show for `COc1ccc(Cc2nnc(N/N=C/c3ccc(Br)cc3)[nH]c2=O)cc1OC`?
ADAM17 inh: -4.0; PLCb3 inh: -6.8; PLC-gamma1 inh: 0.9; Rce1 inh: inactive; ADAM10 inh: -4.6

What do the screens show for `CCOC(=O)c1cc(C)[nH]c(=O)c1C#N`?
ADAM17 inh: inactive; PLCb3 inh: inactive; PLC-gamma1 inh: inactive; Rce1 inh: active; ADAM10 inh: inactive

Results for CCOc1cc(C)nc(NCc2ccccc2)n1 ?
ADAM17 inh: 0.3; PLCb3 inh: -1.1; PLC-gamma1 inh: 1.9; Rce1 inh: inactive; ADAM10 inh: 0.3

How did CCOC(=O)c1c(NC(=O)c2cccc(N3C(=O)CCC3=O)c2)sc(C)c1C do in these assays?
ADAM17 inh: -5.8; PLCb3 inh: -10.8; PLC-gamma1 inh: -8.6; Rce1 inh: active; ADAM10 inh: -1.7

Results for O=C(COC(=O)c1ccc(S(=O)(=O)N2CCCC2)cc1)NCc1ccccc1 ?
ADAM17 inh: -0.7; PLCb3 inh: 1.5; PLC-gamma1 inh: -0.1; Rce1 inh: active; ADAM10 inh: 2.1

Results for CN(CC(O)Cn1c2ccccc2c2ccccc21)S(C)(=O)=O (configuration not stated) ?
ADAM17 inh: 1.5; PLCb3 inh: 3.5; PLC-gamma1 inh: -1.0; Rce1 inh: inactive; ADAM10 inh: 0.0

Results for CCOC(=O)[C@]12CCC=C1N(Cc1cccc3ccccc13)C(=O)[C@H](CC(=O)N1CCCC1)C2 ?
ADAM17 inh: -1.9; PLCb3 inh: -0.9; PLC-gamma1 inh: -0.8; ADAM10 inh: -2.5

How did CC(=O)OC1=C(O)C(=O)c2ccccc2C1=O do in these assays?
Rce1 inh: active

How did O=C(O)c1cccc(N2C(=O)/C(=C/c3ccc(SCc4ccc(Cl)cc4)o3)SC2=S)c1 do in these assays?
ADAM17 inh: -4.2; PLCb3 inh: -4.2; PLC-gamma1 inh: 32.4*; ADAM10 inh: -10.3

How did CN(C)/C=N/c1nc2nccc(-c3ccc(F)cc3)n2n1 do in these assays?
ADAM17 inh: -110.9; PLCb3 inh: -265.1; PLC-gamma1 inh: -209.0; Rce1 inh: active; ADAM10 inh: -434.0
